Bioassay records deposited in PubChem by several laboratories.
Hits are enriched below; roughly 3.3% of the tested compounds scored in any of these assays.
FXN GAA850 act: activators of GAA850 frataxin (FXN) promoter. activation, % at 6 µM. HEK293 lucGAA850 FXN promoter luciferase reporter, 24 h; percent of 10 µM SAHA response. 360,000 compounds, 0.56% hits;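 active = activation above the average of all compounds screened plus 3 SD, cutoff fixed separately per campaign, cut at about 7.5% in these data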;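 also: 0% = DMSO wells and 100% = 10 µM SAHA wells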
C2C12 statin: suppression of simvastatin myotoxicity | C2C12 myotubes + simvastatin, ATP luminescence, 48 h; scaled: DMSO 0, geranylgeraniol control 100 | rescue of ATP level, % at 7.49 µM | 330,000 compounds, 0.78% hits | AID 602340;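 active = mean ATP rescue above about 67%, or every replicate alone reaching that limit, limit read from the data, passing the limit was not always enough; inconclusive = no clear call, values can overlap the other calls; inactive = mean under the limit and some replicate under it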;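 also: myotubes were challenged with 10 µM simvastatin during compound exposure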
esBAF inh: blocks esBAF chromatin remodeling in mouse ES cells; Bmi1-luciferase knock-in reporter, 24 h; 100% = twice the neutral-well signal; reporter increase, % at 12.5 µM; 350,000 compounds, 2% hits; AID 602393; in the data active = activation above about 40%; inconclusive = no clear call, values can overlap the other calls;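 also: 0% = median of the plate's neutral control wells and 100% = double that signal; a rise in the Bmi1 reporter signal indicates esBAF inhibition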
MITF TRPM1 HTS: activators of MITF-driven TRPM1 promoter activity in SK-MEL-5 cells; SK-MEL-5 TRPM1-promoter luciferase, 24 h; % of positive control, neutral wells = 0; activation, % at 12.5 µM; 300,000 compounds, 0.75% hits;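 active = mean activation of at least 80% with every replicate also reaching 80%; inconclusive = mean reaches 80% but some replicate falls short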;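 also: 0% = neutral control wells and 100% = parthenolide positive control wells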
Wnt bcat act: activators of Wnt/beta-catenin signaling | Wnt/beta-catenin reporter cell assay, activator, plate reader | AID 743398 | 300,000 compounds, 1.2% hits | activation, % at 9.35 µM; in the data active = activation above about 30%, passing the limit was not always enough; inconclusive = no clear call, values can overlap the other calls;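 also: 0% = neutral control wells and 100% = positive control wells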
The depositor's hits bear a star.

`Clc1ccc(SCc2nc3ccccc3[nH]2)cc1` gave FXN GAA850 act 3, C2C12 statin 31, esBAF inh 36 and MITF TRPM1 HTS 119*.
Screening Cc1c(-c2nc(-c3cccnc3)no2)cccc1[N+](=O)[O-] returned FXN GAA850 act 2, MITF TRPM1 HTS 12 and Wnt bcat act 0.
For Brc1ccc(-c2csc(/N=C/N3CCOCC3)n2)cc1 the results were FXN GAA850 act 0, C2C12 statin -5, esBAF inh 51* and MITF TRPM1 HTS 35.
`COc1ccc(CNC(=O)C[C@H]2CC[C@@H](NC(=O)Nc3ccc4c(c3)OCO4)[C@H](CO)O2)cc1` gave C2C12 statin 13 and esBAF inh 5.
For Cc1ccc2nc(-c3ccc(F)cc3)c(Cc3cccc(Cl)c3)n2c1 the results were C2C12 statin 6, esBAF inh 48* and Wnt bcat act 24.
CCOc1c(Cl)cc(C2NC(=O)NC(C)=C2C(=O)NCc2ccccc2)cc1OC (configuration not stated) was read as FXN GAA850 act 2, C2C12 statin -23, esBAF inh 50* and MITF TRPM1 HTS 31.
`Cc1nc2ccc(S(=O)(=O)NCC(=O)N3CCc4ccccc4C3)cc2s1` gave FXN GAA850 act -3, C2C12 statin 1, esBAF inh -4, MITF TRPM1 HTS -2 and Wnt bcat act -3.
`Cc1cnc(Nc2nc3ccccc3o2)nc1C(=O)Nc1cccc(C(F)(F)F)c1` gave FXN GAA850 act 0, C2C12 statin -2, esBAF inh -1, MITF TRPM1 HTS 3 and Wnt bcat act 7.
For N#Cc1ccccc1N/C=C/C(=O)c1ccc(Cl)cc1 the results were FXN GAA850 act 3, C2C12 statin -22, esBAF inh -8 and Wnt bcat act 48*.
`O=C(C[C@H]1CC[C@@H]2[C@H](COC[C@H](O)CN2Cc2ccc(F)cc2)O1)NCc1ccncn1` gave C2C12 statin 0 and esBAF inh -4.
COC(=O)C(=CC(=CN(C)C)C=C(C(=O)OC)C(=O)OC)C(=O)OC was read as FXN GAA850 act -1, C2C12 statin 3, esBAF inh -6, MITF TRPM1 HTS 8 and Wnt bcat act 38*.
For Cc1ccc(C(=O)Nc2nccc(-c3cccs3)n2)cc1 the results were FXN GAA850 act 3, C2C12 statin 16 and esBAF inh 10.
C[C@@H]1CN([C@@H](C)CO)C(=O)Cc2cc(NC(=O)Nc3ccc(C(F)(F)F)cc3)ccc2O[C@@H]1CN(C)Cc1ccc(Oc2ccccc2)cc1 was read as C2C12 statin -87 and esBAF inh -15.
`COc1ccc(S(=O)(=O)N(C)C[C@@H]2Oc3ccc(NS(=O)(=O)c4cccs4)cc3CC(=O)N([C@H](C)CO)C[C@@H]2C)cc1` gave C2C12 statin -22 and esBAF inh 8.
For Cc1ccc(S(=O)(=O)N2C[C@@H](O)COC[C@H]3O[C@@H](CC(=O)N[C@H]4CCN(Cc5ccccc5)C4)CC[C@@H]32)cc1 the results were C2C12 statin 11 and esBAF inh -5.
Screening CCCn1c(CNc2ccc(Br)cc2)nc2ccccc21 returned FXN GAA850 act 4, C2C12 statin 21, esBAF inh 48*, MITF TRPM1 HTS 19 and Wnt bcat act 6.
Screening Cc1onc(-c2ccccc2Cl)c1C(=O)NCc1nc(-c2ccccc2)no1 returned FXN GAA850 act -1, C2C12 statin 159*, esBAF inh 0, MITF TRPM1 HTS -12 and Wnt bcat act -3.
Screening CCCOc1ccc(/C=N/Nc2ccccn2)cc1OC returned FXN GAA850 act 7, C2C12 statin -32, esBAF inh 29, MITF TRPM1 HTS 91* and Wnt bcat act 5.
Screening O=[N+]([O-])c1ccccc1N=NNc1ccccc1 returned FXN GAA850 act 4, C2C12 statin -10, esBAF inh 113*, MITF TRPM1 HTS 41 and Wnt bcat act 14.
`CO[C@H]1CN(C)C(=O)c2ccc(NS(C)(=O)=O)cc2OC[C@@H](C)N(CC2CCCCC2)C[C@H]1C` gave C2C12 statin 7 and esBAF inh -2.
`C[C@@H]1CN([C@@H](C)CO)S(=O)(=O)c2ccc(C#CC3CC3)cc2O[C@@H]1CN(C)C` gave C2C12 statin 4 and esBAF inh -3.
For O=C(Cc1c(O)c2ccccc2[nH]c1=O)NCc1ccccc1F the results were FXN GAA850 act 3, C2C12 statin 60, esBAF inh 2 and Wnt bcat act -1.
C[C@@H]1CN([C@H](C)CO)C(=O)Cc2cc(NC(=O)Cc3ccccc3)ccc2O[C@H]1CN(C)C(=O)Nc1cccc2ccccc12 was read as C2C12 statin 14 and esBAF inh -3.
For CN(C)CCCNc1ncnc2scc(-c3ccccc3)c12 the results were FXN GAA850 act -1, MITF TRPM1 HTS 1 and Wnt bcat act 40*.
`Cc1cc(C(=O)COC(=O)c2ccc(O)cc2)c(C)n1CC(F)(F)F` gave FXN GAA850 act 4, C2C12 statin 4, esBAF inh 95* and Wnt bcat act 51*.
`O=C(O)C[C@H]1C=C[C@@H](NC(=O)Nc2ccccc2)[C@@H](CO)O1` gave C2C12 statin 6 and esBAF inh 4.
For Cc1ccnc(NC(=O)c2cccc(S(=O)(=O)N3CCOCC3)c2)c1 the results were FXN GAA850 act 3, C2C12 statin -7, esBAF inh 50*, MITF TRPM1 HTS 2 and Wnt bcat act 22.
CCOC(=O)N1CCN(C(=O)c2cc(COc3c(F)cccc3F)on2)CC1 was read as FXN GAA850 act 0, C2C12 statin 7, esBAF inh 58*, MITF TRPM1 HTS 76 and Wnt bcat act 45*.
CC(=O)Nc1ccccc1C(=O)C(=O)Nc1ccccc1 was read as FXN GAA850 act 2, esBAF inh 35*, MITF TRPM1 HTS -2 and Wnt bcat act 3.
O=C(CCSCc1ccccc1F)NCCc1ccccc1 was read as FXN GAA850 act 0, C2C12 statin 5, esBAF inh 5, MITF TRPM1 HTS 6 and Wnt bcat act 38*.
Cc1ccc(C)c(N=Nc2ccc(O)c3ncccc23)c1 was read as FXN GAA850 act 0, MITF TRPM1 HTS -62 and Wnt bcat act -9.
CSc1nnc(NC(=O)c2cc3ccccc3oc2=O)s1 was read as FXN GAA850 act -1, C2C12 statin -7, esBAF inh 54* and Wnt bcat act -1.
CCNC(=O)Nc1ccc2c(c1)C(=O)N(C)[C@@H]1CC[C@@H](CC(=O)NCc3ccccc3F)O[C@H]1CO2 was read as C2C12 statin -26 and esBAF inh -6.
`Cc1ccc(Nc2nc(CSc3nnnn3C)cs2)cc1` gave FXN GAA850 act 5, C2C12 statin -19, esBAF inh 61*, MITF TRPM1 HTS 75 and Wnt bcat act 30.
